Test results: the supplement of paper PMC10849652
Targets with a hit are over-represented here; the source holds about 8,800 in all. About 0.5% of all pairs of compound and target were hits. Values without a mark were called inactive.

These targets were tested with CC[C@@H]1C(=O)N(C)c2cnc(Nc3ccc(C(=O)NC4CCN(C)CC4)cc3OC)nc2N1C1CCCC1 (assay: log2 fold change, soluble protein after heating vs DMSO (PISA); higher = thermal stabilisation; K562 lysate, 10 uM; active = over 0.2 and 3.5 SD of the protein, either way, in both replicates (recomputed)).
Outline: (§1)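 K562 pellets were dounce-homogenised in PBS pH 7.4 with 1 mM MgCl2, and the crude extract at 1 mg/mL protein was treated with 10 μM compound for 30 min. Aliquots were heated for 3 min across 48°C-58°C, pooled, and brought to 0.5% NP-40 at 4°C; soluble protein was the supernatant after 21,000xg for 90 min. Soluble protein was quantified by TMTpro 16plex LC-MS/MS with channel sums equalised, and reported as log2 fold change in thermal stability against DMSO controls, with values from duplicates.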

Chain of UniProt O76041 (O76041 whole entry, looked up): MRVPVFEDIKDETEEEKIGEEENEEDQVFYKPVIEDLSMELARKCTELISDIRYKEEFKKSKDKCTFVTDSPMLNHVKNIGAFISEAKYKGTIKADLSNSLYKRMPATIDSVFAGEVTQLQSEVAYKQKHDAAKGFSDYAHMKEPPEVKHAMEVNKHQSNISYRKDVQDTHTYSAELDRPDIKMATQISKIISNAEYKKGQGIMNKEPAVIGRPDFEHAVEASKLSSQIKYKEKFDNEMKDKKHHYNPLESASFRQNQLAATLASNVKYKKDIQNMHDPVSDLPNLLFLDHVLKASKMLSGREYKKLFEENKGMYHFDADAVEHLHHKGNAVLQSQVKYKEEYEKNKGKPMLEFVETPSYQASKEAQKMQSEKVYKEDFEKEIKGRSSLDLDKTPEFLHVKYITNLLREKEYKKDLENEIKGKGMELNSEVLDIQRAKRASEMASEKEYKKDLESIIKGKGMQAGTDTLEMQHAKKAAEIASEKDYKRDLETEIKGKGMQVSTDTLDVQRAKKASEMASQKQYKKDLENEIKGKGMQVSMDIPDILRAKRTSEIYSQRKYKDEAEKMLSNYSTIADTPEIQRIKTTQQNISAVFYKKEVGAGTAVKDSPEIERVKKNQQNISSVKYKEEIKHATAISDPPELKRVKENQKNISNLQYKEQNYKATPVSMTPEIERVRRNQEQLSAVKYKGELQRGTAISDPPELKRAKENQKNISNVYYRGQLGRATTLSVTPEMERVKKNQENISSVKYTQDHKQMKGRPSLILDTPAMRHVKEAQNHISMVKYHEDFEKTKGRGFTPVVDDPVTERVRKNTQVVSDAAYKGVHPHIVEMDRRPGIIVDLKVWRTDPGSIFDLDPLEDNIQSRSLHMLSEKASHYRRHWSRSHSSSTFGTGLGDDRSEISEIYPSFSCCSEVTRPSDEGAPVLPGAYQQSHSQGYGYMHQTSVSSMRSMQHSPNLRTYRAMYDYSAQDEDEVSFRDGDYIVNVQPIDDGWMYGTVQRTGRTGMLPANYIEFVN
Chain of UniProt Q9BZD4 (Q9BZD4 whole entry, looked up): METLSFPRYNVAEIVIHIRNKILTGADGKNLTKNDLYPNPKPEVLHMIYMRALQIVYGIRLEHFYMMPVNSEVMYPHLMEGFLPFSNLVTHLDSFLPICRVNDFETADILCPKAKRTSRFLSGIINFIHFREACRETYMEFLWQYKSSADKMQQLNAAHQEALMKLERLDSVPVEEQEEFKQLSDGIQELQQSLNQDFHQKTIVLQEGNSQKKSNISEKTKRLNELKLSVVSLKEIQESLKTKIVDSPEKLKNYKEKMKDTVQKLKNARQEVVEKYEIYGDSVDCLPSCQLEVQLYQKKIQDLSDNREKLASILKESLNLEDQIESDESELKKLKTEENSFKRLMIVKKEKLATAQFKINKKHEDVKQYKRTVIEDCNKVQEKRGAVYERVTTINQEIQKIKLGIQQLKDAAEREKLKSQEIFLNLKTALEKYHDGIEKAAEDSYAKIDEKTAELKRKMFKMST
Chain of UniProt Q9Y639 (Q9Y639 whole entry, looked up): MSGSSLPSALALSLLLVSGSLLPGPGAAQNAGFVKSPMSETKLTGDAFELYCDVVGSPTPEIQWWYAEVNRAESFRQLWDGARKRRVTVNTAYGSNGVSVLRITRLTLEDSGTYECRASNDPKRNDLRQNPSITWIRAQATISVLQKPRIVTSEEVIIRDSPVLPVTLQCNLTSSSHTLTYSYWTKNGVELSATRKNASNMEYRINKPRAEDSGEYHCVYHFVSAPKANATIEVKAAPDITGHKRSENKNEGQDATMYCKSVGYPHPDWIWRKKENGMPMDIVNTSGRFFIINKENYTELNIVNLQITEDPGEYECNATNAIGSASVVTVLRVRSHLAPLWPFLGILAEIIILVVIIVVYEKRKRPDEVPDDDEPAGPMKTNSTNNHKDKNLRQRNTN
Chain of UniProt Q6KC79 (Q6KC79 whole entry, looked up): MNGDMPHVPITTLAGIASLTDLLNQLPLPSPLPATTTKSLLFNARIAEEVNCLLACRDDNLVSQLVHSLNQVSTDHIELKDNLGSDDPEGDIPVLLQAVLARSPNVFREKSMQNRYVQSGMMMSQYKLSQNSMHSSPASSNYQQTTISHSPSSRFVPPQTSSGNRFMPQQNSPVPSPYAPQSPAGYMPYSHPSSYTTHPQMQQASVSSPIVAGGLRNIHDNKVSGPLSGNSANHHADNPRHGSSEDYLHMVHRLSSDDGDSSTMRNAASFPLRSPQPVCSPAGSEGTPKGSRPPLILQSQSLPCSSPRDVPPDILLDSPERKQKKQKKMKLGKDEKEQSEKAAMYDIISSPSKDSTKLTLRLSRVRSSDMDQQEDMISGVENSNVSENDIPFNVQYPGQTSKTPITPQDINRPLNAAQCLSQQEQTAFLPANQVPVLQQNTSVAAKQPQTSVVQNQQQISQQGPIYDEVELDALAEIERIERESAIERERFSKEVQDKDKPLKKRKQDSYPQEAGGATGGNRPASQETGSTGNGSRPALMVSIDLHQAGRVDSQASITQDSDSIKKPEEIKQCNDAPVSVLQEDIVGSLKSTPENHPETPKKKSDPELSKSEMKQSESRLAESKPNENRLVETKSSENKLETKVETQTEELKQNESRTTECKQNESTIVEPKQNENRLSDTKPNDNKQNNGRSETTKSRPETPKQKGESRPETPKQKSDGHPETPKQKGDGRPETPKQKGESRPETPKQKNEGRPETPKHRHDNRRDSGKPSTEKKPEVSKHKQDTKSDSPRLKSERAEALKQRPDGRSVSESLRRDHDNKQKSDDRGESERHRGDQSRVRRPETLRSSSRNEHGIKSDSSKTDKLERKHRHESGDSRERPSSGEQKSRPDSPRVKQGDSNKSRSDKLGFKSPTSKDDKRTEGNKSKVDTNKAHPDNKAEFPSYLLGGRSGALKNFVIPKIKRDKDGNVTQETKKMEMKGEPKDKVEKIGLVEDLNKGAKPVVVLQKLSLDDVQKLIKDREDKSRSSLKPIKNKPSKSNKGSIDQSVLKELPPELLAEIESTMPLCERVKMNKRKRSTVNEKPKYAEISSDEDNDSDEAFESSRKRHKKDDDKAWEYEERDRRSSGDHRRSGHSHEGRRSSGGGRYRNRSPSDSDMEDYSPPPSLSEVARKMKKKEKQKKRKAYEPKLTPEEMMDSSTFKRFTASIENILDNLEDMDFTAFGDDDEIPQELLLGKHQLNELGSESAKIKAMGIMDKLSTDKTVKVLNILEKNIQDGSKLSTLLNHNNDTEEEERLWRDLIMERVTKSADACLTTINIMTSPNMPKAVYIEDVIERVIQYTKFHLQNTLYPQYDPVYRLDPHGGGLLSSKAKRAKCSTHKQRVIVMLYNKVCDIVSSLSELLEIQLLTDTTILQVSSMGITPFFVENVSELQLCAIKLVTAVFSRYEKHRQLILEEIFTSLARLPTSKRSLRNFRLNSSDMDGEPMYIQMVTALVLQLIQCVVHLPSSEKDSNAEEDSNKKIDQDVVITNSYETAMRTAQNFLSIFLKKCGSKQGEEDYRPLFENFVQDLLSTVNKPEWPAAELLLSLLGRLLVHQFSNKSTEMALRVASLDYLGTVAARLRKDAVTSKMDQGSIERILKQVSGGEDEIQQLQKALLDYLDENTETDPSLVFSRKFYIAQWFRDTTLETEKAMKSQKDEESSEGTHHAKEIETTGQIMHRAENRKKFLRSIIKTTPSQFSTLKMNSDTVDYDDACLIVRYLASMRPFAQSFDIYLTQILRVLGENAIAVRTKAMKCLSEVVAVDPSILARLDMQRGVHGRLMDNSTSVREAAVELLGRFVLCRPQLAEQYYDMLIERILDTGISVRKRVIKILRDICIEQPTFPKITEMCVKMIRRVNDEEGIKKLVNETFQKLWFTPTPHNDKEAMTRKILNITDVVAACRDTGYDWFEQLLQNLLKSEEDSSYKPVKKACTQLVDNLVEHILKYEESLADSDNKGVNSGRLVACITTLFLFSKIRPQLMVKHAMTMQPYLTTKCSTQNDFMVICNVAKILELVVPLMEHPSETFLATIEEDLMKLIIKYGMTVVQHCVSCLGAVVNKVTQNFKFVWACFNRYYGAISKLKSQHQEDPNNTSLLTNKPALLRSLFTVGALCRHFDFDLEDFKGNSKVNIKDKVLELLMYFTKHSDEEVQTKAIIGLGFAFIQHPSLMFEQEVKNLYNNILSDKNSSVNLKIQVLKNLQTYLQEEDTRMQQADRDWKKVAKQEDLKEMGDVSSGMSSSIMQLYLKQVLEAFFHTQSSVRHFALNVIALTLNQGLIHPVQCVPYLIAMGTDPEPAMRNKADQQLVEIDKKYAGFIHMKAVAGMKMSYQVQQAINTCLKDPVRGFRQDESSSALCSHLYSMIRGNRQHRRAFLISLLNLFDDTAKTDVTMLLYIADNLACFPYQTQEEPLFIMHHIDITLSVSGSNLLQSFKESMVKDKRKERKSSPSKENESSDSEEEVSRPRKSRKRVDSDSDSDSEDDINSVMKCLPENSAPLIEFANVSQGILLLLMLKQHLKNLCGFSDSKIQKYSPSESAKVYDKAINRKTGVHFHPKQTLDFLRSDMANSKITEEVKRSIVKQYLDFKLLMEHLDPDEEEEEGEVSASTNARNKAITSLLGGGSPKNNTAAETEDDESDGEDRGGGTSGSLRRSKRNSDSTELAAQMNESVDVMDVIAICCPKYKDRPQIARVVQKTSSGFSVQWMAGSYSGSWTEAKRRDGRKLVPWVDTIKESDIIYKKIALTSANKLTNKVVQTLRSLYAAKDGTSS
Chain of UniProt Q9HBL8 (Q9HBL8 whole entry, looked up): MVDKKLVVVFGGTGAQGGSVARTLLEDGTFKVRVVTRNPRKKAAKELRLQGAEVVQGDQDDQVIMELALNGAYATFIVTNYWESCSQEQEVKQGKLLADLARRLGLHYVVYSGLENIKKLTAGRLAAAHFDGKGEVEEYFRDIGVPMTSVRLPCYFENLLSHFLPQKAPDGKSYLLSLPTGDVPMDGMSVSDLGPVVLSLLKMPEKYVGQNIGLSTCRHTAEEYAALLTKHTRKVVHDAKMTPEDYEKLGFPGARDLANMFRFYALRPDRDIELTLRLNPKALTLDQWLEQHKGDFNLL

| Target | log2 fold change |
| --- | --- |
| MRPS12 (UniProt O15235) | 0.045 |
| NOSIP (UniProt Q9Y314) | 0.017 |
| N6AMT1 (UniProt Q9Y5N5) | 0.005 |
| NEBL isoform 2 (UniProt O76041) | 0.02 |
| NAT1 (UniProt P18440) | 0.003 |
| NUMBL (UniProt Q9Y6R0) | -0.009 |
| NDUFAF5 (UniProt Q5TEU4) | 0.127 |
| ORC3 isoform 2 (UniProt Q9UBD5) | -0.036 |
| PAK1 (UniProt Q13153) | -0.002 |
| OLA1 (UniProt Q9NTK5) | -0.047 |
| OARD1 (UniProt Q9Y530) | -0.01 |
| NIPBL (UniProt Q6KC79) | -0.081 |
| MTA1 (UniProt Q13330) | -0.005 |
| MYH11 isoform 2 (UniProt P35749) | -0.011 |
| PANK2 (UniProt Q9BZ23) | 0.011 |
| NPTN (UniProt Q9Y639) | 0.032 |
| NEBL (UniProt O76041) | 0.039 |
| NT5DC2 isoform 2 (UniProt Q9H857) | 0.011 |

| Target | log2 fold change |
| --- | --- |
| NFATC1 (UniProt O95644) | 0.001 |
| NUP93 (UniProt Q8N1F7) | -0.069 |
| MTCH2 (UniProt Q9Y6C9) | 0.021 |
| MTA2 (UniProt O94776) | 0.03 |
| NONO (UniProt Q15233) | -0.032 |
| NCAPG2 (UniProt Q86XI2) | -0.055 |
| NF1 (UniProt P21359) | -0.044 |
| NIPSNAP3A (UniProt Q9UFN0) | 0.043 |
| PAN2 isoform 2 (UniProt Q504Q3) | 0.041 |
| NUP205 (UniProt Q92621) | -0.047 |
| NBN (UniProt O60934) | -0.028 |
| NCAPD2 (UniProt Q15021) | -0.027 |
| NEK9 (UniProt Q8TD19) | 0.004 |
| NMRAL1 (UniProt Q9HBL8) | 0.045 |
| OSBP2 (UniProt Q969R2) | 0.062 |
| NLRP2 (UniProt Q9NX02) | -0.048 |
| NUF2 (UniProt Q9BZD4) | -0.126 |
| NR3C1 isoform 3 (UniProt P04150) | -0.086 |

Each target was assayed with CC[C@@H]1C(=O)N(C)c2cnc(Nc3ccc(C(=O)N[C@H]4CC[C@H](N5CCN(CC6CC6)CC5)CC4)cc3OC)nc2N1C(C)C [volasertib] in the same assay as above.
Outline: as §1

| Target | log2 fold change |
| --- | --- |
| MRPS12 (UniProt O15235) | 0.011 |
| NOSIP (UniProt Q9Y314) | -0.035 |
| N6AMT1 (UniProt Q9Y5N5) | -0.04 |
| NEBL isoform 2 (UniProt O76041) | 0.051 |
| NAT1 (UniProt P18440) | 0.009 |
| NUMBL (UniProt Q9Y6R0) | -0.037 |
| NDUFAF5 (UniProt Q5TEU4) | 0.04 |
| ORC3 isoform 2 (UniProt Q9UBD5) | -0.059 |
| PAK1 (UniProt Q13153) | 0.023 |
| OLA1 (UniProt Q9NTK5) | -0.029 |
| OARD1 (UniProt Q9Y530) | -0.031 |
| NIPBL (UniProt Q6KC79) | -0.048 |
| MTA1 (UniProt Q13330) | -0.007 |
| MYH11 isoform 2 (UniProt P35749) | -0.025 |
| PANK2 (UniProt Q9BZ23) | -0.086 |
| NPTN (UniProt Q9Y639) | -0.038 |
| NEBL (UniProt O76041) | 0.014 |
| NT5DC2 isoform 2 (UniProt Q9H857) | -0.028 |

| Target | log2 fold change |
| --- | --- |
| NFATC1 (UniProt O95644) | 0 |
| NUP93 (UniProt Q8N1F7) | -0.094 |
| MTCH2 (UniProt Q9Y6C9) | 0.05 |
| MTA2 (UniProt O94776) | -0.008 |
| NONO (UniProt Q15233) | -0.049 |
| NCAPG2 (UniProt Q86XI2) | -0.006 |
| NF1 (UniProt P21359) | -0.048 |
| NIPSNAP3A (UniProt Q9UFN0) | 0.019 |
| PAN2 isoform 2 (UniProt Q504Q3) | -0.132 |
| NUP205 (UniProt Q92621) | -0.074 |
| NBN (UniProt O60934) | -0.019 |
| NCAPD2 (UniProt Q15021) | -0.057 |
| NEK9 (UniProt Q8TD19) | -0.01 |
| NMRAL1 (UniProt Q9HBL8) | -0.046 |
| OSBP2 (UniProt Q969R2) | -0.077 |
| NLRP2 (UniProt Q9NX02) | -0.067 |
| NUF2 (UniProt Q9BZD4) | -0.029 |
| NR3C1 isoform 3 (UniProt P04150) | -0.046 |
